± gives the standard deviation of the averaged measurements.
Columns and labels:
[1] = system: Renilla luciferase (RLuc); experiment: residual bioluminescent signal relative to negative (DMSO) control; higher = less interference (more residual luciferase signal)
In short: (§1)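 In triplicate wells of 384-well plates, each metal salt (0.01, 1 and 5 mM final, prepared in water) was pre-incubated with purified firefly, NanoLuc or Renilla luciferase for 10 min at room temperature in either screening or HEPES buffer. Readings of luminescence were taken 10 min after the substrate went in. The residual signal for a well is its luminescence relative to the mean of vehicle-only wells on the same plate, as a percentage.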

[2] = system: NanoLuc luciferase (NLuc); experiment: as above
In short: as §1

[3] = metal salt concentration 0.01 mM, HEPES conditions (100 mM HEPES, 0.05% BSA, 0.3 M sodium ascorbate, pH 7.5)
[4] = metal salt concentration 0.01 mM, screening conditions (50 mM Tris-HCl, […] KH2PO4, […] NaCl, 0.25 mM EDTA, 0.1% BSA, 0.3 M sodium ascorbate, pH 7.4)
[5] = metal salt concentration 1 mM, HEPES conditions (100 mM HEPES, 0.05% BSA, 0.3 M sodium ascorbate, pH 7.5)
[6] = metal salt concentration 1 mM, screening conditions (50 mM Tris-HCl, […] KH2PO4, […] NaCl, 0.25 mM EDTA, 0.1% BSA, 0.3 M sodium ascorbate, pH 7.4)
[7] = metal salt concentration 5 mM, HEPES conditions (100 mM HEPES, 0.05% BSA, 0.3 M sodium ascorbate, pH 7.5)
[8] = metal salt concentration 5 mM, screening conditions (50 mM Tris-HCl, […] KH2PO4, […] NaCl, 0.25 mM EDTA, 0.1% BSA, 0.3 M sodium ascorbate, pH 7.4)
[9] = metal salt concentration 0.01 mM, HEPES conditions (100 mM HEPES, 0.1% BSA, pH 7.5)
[10] = metal salt concentration 0.01 mM, screening conditions (PBS, 0.1% BSA, pH 7.4)
[11] = metal salt concentration 1 mM, HEPES conditions (100 mM HEPES, 0.1% BSA, pH 7.5)
[12] = metal salt concentration 1 mM, screening conditions (PBS, 0.1% BSA, pH 7.4)
[13] = metal salt concentration 5 mM, HEPES conditions (100 mM HEPES, 0.1% BSA, pH 7.5)
[14] = metal salt concentration 5 mM, screening conditions (PBS, 0.1% BSA, pH 7.4)

SMILES	residual bioluminescent signal [1, 3]	residual bioluminescent signal [1, 4]	residual bioluminescent signal [1, 5]	residual bioluminescent signal [1, 6]	residual bioluminescent signal [1, 7]	residual bioluminescent signal [1, 8]	residual bioluminescent signal [2, 9]	residual bioluminescent signal [2, 10]	residual bioluminescent signal [2, 11]	residual bioluminescent signal [2, 12]	residual bioluminescent signal [2, 13]	residual bioluminescent signal [2, 14]
O=[N+]([O-])[O-].[Li+] [lithium nitrate]	88.6 ± 6.9%	87.4 ± 5.8%	94.2 ± 14%	86.8 ± 1.4%	97.7 ± 6.4%	88.5 ± 5.5%						
O=[N+]([O-])[O-].O=[N+]([O-])[O-].[Pb+2] [lead(II) nitrate]	102 ± 1.7%	112 ± 8.2%	42.9 ± 4.4%	69.9 ± 14%	30.2 ± 3.3%	5.96 ± 0.97%	94 ± 3.2%	93.8 ± 2.2%	26.7 ± 2.9%	88.2 ± 4.3%	7.56 ± 0.53%	44.2 ± 9%
O=[N+]([O-])[O-].O=[N+]([O-])[O-].[Ca+2] [calcium nitrate]	83 ± 5.8%	79.9 ± 9.1%	92.3 ± 4.3%	86.7 ± 4.6%	106 ± 6.2%	19.5 ± 7.2%						
O=[N+]([O-])[O-].O=[N+]([O-])[O-].[Cd+2] [cadmium nitrate]	100 ± 15%	102 ± 9.5%	11.8 ± 0.97%	45.6 ± 6.1%	1.41 ± 0.32%	12.2 ± 3.1%						
O=[N+]([O-])[O-].O=[N+]([O-])[O-].[Zn+2] [zinc nitrate]	86 ± 1.9%	96.8 ± 8.7%	11.8 ± 2.2%	85.7 ± 3.5%	1.13 ± 0.12%	14.9 ± 12%	93.6 ± 0.95%	93 ± 6.4%	30.5 ± 4.9%	32.8 ± 4.5%	16.1 ± 1.8%	9.03 ± 2.6%
[Cl][Sn][Cl] [tin(II) chloride]	103 ± 4.7%	96.3 ± 7.4%	103 ± 11%	95.3 ± 12%	92.9 ± 2.4%	11.3 ± 2.3%						
O=[N+]([O-])[O-].O=[N+]([O-])[O-].[Ni+2] [nickel(II) nitrate]	82.5 ± 12%	99.08 ± 0.95%	57.9 ± 4.5%	79.3 ± 3.2%	22.4 ± 2.8%	52.7 ± 11%						
O=[N+]([O-])[O-].[K+] [potassium nitrate]	110 ± 7.7%	101 ± 7.9%	104 ± 1.4%	108 ± 11%	109 ± 5.3%	102 ± 3.8%						
O=[N+]([O-])[O-].O=[N+]([O-])[O-].O=[N+]([O-])[O-].[Ga+3] [gallium(III) nitrate]	105 ± 12%	98.9 ± 6%	10.6 ± 0.8%	112 ± 11%	3.03 ± 1.8%	1.92 ± 1.4%						
O=[N+]([O-])[O-].O=[N+]([O-])[O-].[Cu+2] [copper(II) nitrate]	99.3 ± 10%	104 ± 6.5%	0.774 ± 0.61%	0.583 ± 0.34%	0.774 ± 0.24%	0.897 ± 0.62%	95.5 ± 6.9%	90.4 ± 2.7%	0.235 ± 0.062%	0.732 ± 0.11%	0.689 ± 0.91%	0.201 ± 0.12%
O=[N+]([O-])[O-].[Na+] [sodium nitrate]	93.9 ± 5.2%	101 ± 3.4%	96.7 ± 2.8%	97.6 ± 5.2%	109 ± 7.3%	107 ± 2.8%	89.7 ± 1.5%	96.7 ± 2.3%	91.8 ± 4.2%	93.2 ± 3.3%	102 ± 2.5%	94.1 ± 2.8%
O=[N+]([O-])[O-].O=[N+]([O-])[O-].O=[N+]([O-])[O-].[Al+3] [aluminium nitrate]	85.7 ± 7.3%	91.1 ± 1%	7.39 ± 0.84%	90.2 ± 1.4%	103 ± 2.5%	94.2 ± 6.2%	95.9 ± 2.5%	100 ± 2.5%	68.7 ± 3.2%	89.9 ± 5.7%	107 ± 1.8%	103 ± 4.9%
